Most compounds without a hit are left out; they make up all but 1.3% or so of the library.
TRPV1 agonist – HTS Assay for Compounds that Act as Agonists of the Vanilloid Receptor 1 | Transient receptor potential cation channel subfamily V member 1 (Homo sapiens), Q8NER1 | TRPV1-expressing cells, Fluo-8 calcium influx, agonist mode | activation, % at 8.33 µM | 320,000 compounds, 0.19% hits | AID 540275, 2011; in the data active = activation above about 80%; inconclusive = between about 30% and that limit; also: 0% is about no effect
Target sequence (Q8NER1 whole entry, looked up): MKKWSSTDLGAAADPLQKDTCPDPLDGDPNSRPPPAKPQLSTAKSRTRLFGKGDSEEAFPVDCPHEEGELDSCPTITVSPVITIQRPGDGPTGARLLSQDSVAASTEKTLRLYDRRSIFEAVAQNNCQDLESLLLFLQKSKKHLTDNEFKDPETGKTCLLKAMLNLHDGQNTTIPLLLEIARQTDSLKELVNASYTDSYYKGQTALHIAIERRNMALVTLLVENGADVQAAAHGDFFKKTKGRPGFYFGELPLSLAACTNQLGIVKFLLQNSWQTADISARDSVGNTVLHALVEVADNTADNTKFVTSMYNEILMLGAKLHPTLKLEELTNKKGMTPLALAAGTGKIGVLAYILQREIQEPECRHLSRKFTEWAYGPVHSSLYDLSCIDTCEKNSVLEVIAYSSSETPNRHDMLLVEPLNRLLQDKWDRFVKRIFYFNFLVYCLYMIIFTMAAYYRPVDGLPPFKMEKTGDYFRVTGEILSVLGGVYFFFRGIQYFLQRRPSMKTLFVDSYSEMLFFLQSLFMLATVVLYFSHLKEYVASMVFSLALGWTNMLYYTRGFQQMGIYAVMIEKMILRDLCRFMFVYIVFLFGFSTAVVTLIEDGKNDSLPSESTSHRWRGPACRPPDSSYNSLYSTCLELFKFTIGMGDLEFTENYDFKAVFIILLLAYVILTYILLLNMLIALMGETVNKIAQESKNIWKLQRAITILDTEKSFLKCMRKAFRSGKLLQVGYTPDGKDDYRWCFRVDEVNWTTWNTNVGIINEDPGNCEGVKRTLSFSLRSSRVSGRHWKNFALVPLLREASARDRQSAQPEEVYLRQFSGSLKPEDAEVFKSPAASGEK
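Cells expressing TRPV1 were dye-loaded with Fluo-8 and read kinetically: 10 s baseline, 3 min after compound (agonist portion), then 2 min after EC20 capsaicin (allosteric enhancer portion). Calcium-bound dye fluorescence at 480/520 nm.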
KCNH2 3.1 inh – qHTS for Inhibitors of KCHN2 3.1: Mutant qHTS; U2OS KCNH2 3.1, thallium flux FluxOr; stronger effect = lower value; activity change, % (tested at about 1.8 µM); 340,000 compounds, 0.95% hits;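 active = maximum activity change below -70%; inconclusive = maximum activity change from -70% to -50%; inactive = maximum activity change above -50%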;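 also: thallium influx rate constant from kinetic fluorescence after stimulation buffer; % is scaled to controls: 0 for no effect and ±100 for the full control effect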
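We transduce U2OS cells with the mutant 3.1 virus, culture them overnight, load FluxOr with Red40 quencher for 45 min, then add stimulation buffer and read kinetically for 2 min to derive a normalized rate constant.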
TRPV1 potentiator – HTS Assay for Compounds that Act as Potentiators of the Vanilloid Receptor 1. TRPV1-expressing cells, Fluo-8 calcium influx, capsaicin EC20 potentiation. potentiation, % at 8.33 µM. 320,000 compounds, 0.02% hits. AID 540277, 2011; in the data active = potentiation above about 80%; inconclusive = between about 30% and that limit; also: 0% is about no effect
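TRPV1-expressing cells were cultured overnight at 35.5C and loaded with Fluo-8 calcium dye for 40 to 90 min at room temperature. After a 10 s baseline, compound was added and calcium influx was read kinetically for 3 min (ex 480/em 520 nm).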
KCNH2 WT inh – qHTS for Inhibitors of KCHN2 3.1: Wildtype qHTS; Voltage-gated inwardly rectifying potassium channel KCNH2 (Homo sapiens), Q12809; U2OS, BacMam KCNH2, thallium flux FluxOr; stronger effect = lower value; activity change, % at 1.84 µM; 340,000 compounds, 0.37% hits; AID 720551, 2013;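 active = maximum activity change below -70%; inconclusive = maximum activity change between -70% and -50%; inactive = maximum activity change above -50%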; also: % is scaled to controls: 0 for no effect and ±100 for the full control effect
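U2OS cells were transduced with wild-type KCNH2 virus (2.03 x 10^8 / mL) for 4 h at room temperature, then cultured overnight at 37 C. Thallium flux was read with FluxOr dye. Rate constants were normalized to DMSO controls.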
Active calls of the source: *; ? = inconclusive; . = not tested or not shown.

SMILES	TRPV1 agonist	KCNH2 3.1 inh	TRPV1 potentiator	KCNH2 WT inh
Cc1ccc(SC[C@H](Cc2ccccc2)N2CCN(CCc3ccccc3)CCC2=O)cc1	0.8	-106.3*	?	-100.9*
CCOc1ccc(S(=O)(=O)NCCCN2CCOCC2)c2ccccc12	6.3	-26.7	-8.0	-2.7
CCOC(=O)C1(Cc2ccccc2C)CCCN(C(=O)COC)C1 (stereo unspecified)	2.3	-106.9*	0.4	7.0
O=C(c1ccc(F)cc1)C1CCN(Cc2cn[nH]c2-c2ccc(F)cc2)CC1	.	-79.7*	.	-22.3
Cc1ccc(S(=O)(=O)N(C)CC(=O)Nc2cc(C)ccn2)cc1	?	2.8	-12.8	24.9
Cn1cnnc1SCC(=O)Nc1nc(-c2ccccc2)cs1	89.0*	-0.4	-3.5	-1.4
O=C1c2[nH]nc(-c3ccccc3O)c2C(c2cccc(Cl)c2)N1Cc1ccco1 (stereo unspecified)	2.0	-15.9	-2.5	-11.6
O=C(CCCN1CCC(NC(=O)c2ccccc2)CC1)c1ccc(Cl)cc1	-5.5	-106.0*	-11.2	-3.6
CCN(CC)CCC(c1ccc(N(C)C)cc1)c1c(OC)cc(OC)c2c(-c3ccccc3)cc(=O)oc12 (stereo unspecified)	4.4	-112.3*	-28.5	2.3
CCN(c1ccccc1)S(=O)(=O)c1ccc(C(=O)N(CCN(C)C)c2nc3c(F)cc(F)cc3s2)cc1	3.5	.	-18.4	.
C(=C\c1ccco1)/C1=NN(c2ccccc2)C(c2ccco2)C1 (stereo unspecified)	8.6	-6.6	10.7	0.5
CCCCn1c2c(c(=N)c3c1CCC3)CCC2	7.3	-21.8	-15.0	-47.5
COc1ccc(C(=O)Oc2ccc(C(=S)N3CCOCC3)cc2)cc1	2.7	-5.9	0.6	1.5
CC(C)C(=O)Nc1ccc(S(=O)(=O)N2CCC(c3nc4ccccc4[nH]3)CC2)cc1	3.7	-6.9	-5.5	11.1
Cc1cccc(NC(=O)Nc2c(C)n(C)n(-c3ccccc3)c2=O)c1	6.4	0.3	-1.5	-102.1*
CCOC(=O)[C@H]1[C@H]2COc3ccc(OC)cc3[C@@H]2N2C(=O)c3ccccc3NC(=O)[C@@]12C	100.0*	2.3	-7.3	-5.2
Cc1cccc(/C=N/NC(=O)CN2CCCCCCC2)c1	14.2	18.1	-3.6	6.8
Cc1cc(C)c(CN2CCN(CCCn3ccc(NC(=O)OCc4ccccc4)nc3=O)CC2)c(C)c1	.	-82.1*	.	-43.7
COc1ccc(-c2cc(C(=O)N3CCC3)c3ccccc3n2)cc1OC	-0.5	10.5	2.9	2.2
O=C(Nc1ccn(CCCN2CCN(Cc3cccc4ccccc34)CC2)c(=O)n1)OCc1ccccc1	.	?	.	-1.4
COC(=O)c1ccc(CNC(=O)Cn2cnc3c(OCc4ccccc4)ncnc32)cc1	.	3.2	.	-1.3
CCC(=O)Nc1nonc1-c1nc2ccccc2n1Cc1cccc2ccccc12	-4.8	-84.6*	5.7	-15.5
Cn1nccc1NC(=O)Nc1ccc(Cl)cc1	?	-85.8*	-18.6	-9.3
O=C(CN1CCN(C(=O)C2CCN(C(=O)/C=C/c3ccccc3)CC2)CC1)Nc1ccc(F)cc1	.	-98.7*	.	-39.0
CCOc1ccc(NC(=O)CN2CCN(CC(=O)Nc3ccc4c(c3)OCO4)CC2)cc1	5.2	-106.3*	0.3	-119.8*
SMILES	TRPV1 agonist	KCNH2 3.1 inh	TRPV1 potentiator	KCNH2 WT inh
Cc1cc(C(=O)N/N=C/c2ccc([N+](=O)[O-])o2)c(C)o1	0.5	-92.4*	-3.4	-14.1
CCN(CCNC(=O)C1CCN(Cc2nc(-c3ccc(Cl)cc3)oc2C)CC1)c1ccccc1	4.0	-72.2*	10.5	-28.6
OCC1(CCc2ccccc2)CCCN(CCCc2ccccc2)C1 (stereo unspecified)	7.7	-96.3*	-6.0	?
CCCCNc1nc2cccnc2s1	-6.9	-129.5*	?	-1.9
COc1cccc(CN2CCCN(S(=O)(=O)c3ccc(Br)cc3)CC2)c1	13.9	4.1	27.0	-88.5*
CCCN1CCC(=O)N([C@H](CSc2ccc(OC)cc2)Cc2ccccc2)CC1	-3.7	-100.6*	0.9	7.5
Nc1ccc(-c2nc3c(ccc4ccccc43)[nH]2)cc1	?	25.7	-13.3	0.4
CCN(CC)CCCCN1c2ccccc2Sc2ccccc21	0.3	-72.5*	3.0	9.4
CC(CN1CCOCC1)OC(=O)c1ccc2c(c1)OCCO2 (stereo unspecified)	-0.8	19.7	-6.9	-261.6*
Cc1c(C(=O)NC2=NCCS2)cccc1[N+](=O)[O-]	-6.4	1.9	-8.4	-2.7
CCOc1cc(CNCCc2ccc(S(N)(=O)=O)cc2)ccc1OCc1ccc(Cl)cc1	-0.1	-0.6	-10.0	7.2
CCC(=O)c1ccc(OCC(=O)OCC(=O)NCC2CCCO2)cc1 (stereo unspecified)	0.9	7.9	15.4	10.5
CC(CCc1ccccc1)NC(=S)NC(=O)c1ccco1 (stereo unspecified)	?	2.4	-20.3	1.2
CCOC(=O)C1(Cc2ccccc2)CCN(Cc2cccn2-c2nccs2)CC1	25.1	-3.3	-2.8	-1.1
N#C/C(=C/c1ccc(-c2ccc(S(=O)(=O)N3CCOCC3)cc2)o1)C(=O)NC1CC1	.	9.8	.	-79.7*
COc1cc(CNCCc2ccc(S(N)(=O)=O)cc2)ccc1OCc1ccc(Cl)cc1	3.9	-108.5*	0.0	-31.2
Cc1[nH]c(C)c(S(=O)(=O)NCc2ccc(F)cc2)c1C(=O)N1CCCCC1	-0.1	1.3	18.3	-0.8
Cc1cc(-c2nn(-c3ccccc3F)cc2CN2CCN(c3ccncc3)CC2)c(C)s1	0.4	-135.5*	0.4	-136.7*
Cc1nc(N)[nH]c(=O)c1CCCNc1ccc([N+](=O)[O-])cc1	.	-119.2*	.	-3.0
O=C(NCCCN1CCN(CCCNC(=O)c2cccc([N+](=O)[O-])c2)CC1)c1cccc([N+](=O)[O-])c1	2.6	-81.3*	-17.3	-41.4
CCN(CC(=O)NCc1cccs1)C(=O)c1ccc(-c2ccc(F)cc2)o1	.	-0.4	.	0.1
CCN1/C(=C/c2ccc3cc(C)cc(C)c3[n+]2CC)Sc2cc(C)ccc21	12.6	-15.2	12.3	-16.9
CCCN1CCC(=O)N([C@H](CSc2ccc(C)cc2)Cc2ccccc2)CC1	?	-101.2*	-0.3	17.3
CS(=O)(=O)N1CCc2cc(C(=O)Nc3ccc(Br)cc3)ccc21	88.2*	-6.8	-6.7	-4.0
Cc1ccc(C(=O)N/C(=C\c2ccc(F)cc2)C(=O)NCCCn2ccnc2)cc1	0.7	-113.9*	-1.5	-95.0*
N#C/C(=C\c1ccc(-c2ccc(S(=O)(=O)N3CCOCC3)cc2)o1)C(=O)NC1CC1	3.5	9.2	-2.9	-1.3
COc1ccc2c(c1)C(=O)N1[C@H]3c4cc(OC)ccc4OC[C@@H]3[C@H](c3ccccc3)[C@]1(C)C(=O)N2	9.1	5.5	18.5	1.2
Cc1ccc(C(=O)C2(C)C3c4cc(Br)ccc4OC(=O)C32C(=O)c2ccco2)cc1 (stereo unspecified)	9.3	-114.1*	0.6	-11.7
CCCCn1cnc2c(c(-c3ccccc3)c(-c3ccccc3)n2Cc2ccco2)c1=N	9.1	-6.4	-1.4	-7.7
